About 2,200 (0.71%) of roughly 310,000 compounds showed an effect of 50% or more. Effects have a minus sign here. Only a selection was taken, and strong results are over-represented in it overall.
Target: human ether-à-go-go-related gene (hERG) potassium channel (human, UniProt Q12809)
Assay: primary screen, population patch clamp on CHO cells stably expressing hERG; higher = less effect of the substance

Sequence of human ether-à-go-go-related gene (hERG) potassium channel (Q12809 whole entry, looked up): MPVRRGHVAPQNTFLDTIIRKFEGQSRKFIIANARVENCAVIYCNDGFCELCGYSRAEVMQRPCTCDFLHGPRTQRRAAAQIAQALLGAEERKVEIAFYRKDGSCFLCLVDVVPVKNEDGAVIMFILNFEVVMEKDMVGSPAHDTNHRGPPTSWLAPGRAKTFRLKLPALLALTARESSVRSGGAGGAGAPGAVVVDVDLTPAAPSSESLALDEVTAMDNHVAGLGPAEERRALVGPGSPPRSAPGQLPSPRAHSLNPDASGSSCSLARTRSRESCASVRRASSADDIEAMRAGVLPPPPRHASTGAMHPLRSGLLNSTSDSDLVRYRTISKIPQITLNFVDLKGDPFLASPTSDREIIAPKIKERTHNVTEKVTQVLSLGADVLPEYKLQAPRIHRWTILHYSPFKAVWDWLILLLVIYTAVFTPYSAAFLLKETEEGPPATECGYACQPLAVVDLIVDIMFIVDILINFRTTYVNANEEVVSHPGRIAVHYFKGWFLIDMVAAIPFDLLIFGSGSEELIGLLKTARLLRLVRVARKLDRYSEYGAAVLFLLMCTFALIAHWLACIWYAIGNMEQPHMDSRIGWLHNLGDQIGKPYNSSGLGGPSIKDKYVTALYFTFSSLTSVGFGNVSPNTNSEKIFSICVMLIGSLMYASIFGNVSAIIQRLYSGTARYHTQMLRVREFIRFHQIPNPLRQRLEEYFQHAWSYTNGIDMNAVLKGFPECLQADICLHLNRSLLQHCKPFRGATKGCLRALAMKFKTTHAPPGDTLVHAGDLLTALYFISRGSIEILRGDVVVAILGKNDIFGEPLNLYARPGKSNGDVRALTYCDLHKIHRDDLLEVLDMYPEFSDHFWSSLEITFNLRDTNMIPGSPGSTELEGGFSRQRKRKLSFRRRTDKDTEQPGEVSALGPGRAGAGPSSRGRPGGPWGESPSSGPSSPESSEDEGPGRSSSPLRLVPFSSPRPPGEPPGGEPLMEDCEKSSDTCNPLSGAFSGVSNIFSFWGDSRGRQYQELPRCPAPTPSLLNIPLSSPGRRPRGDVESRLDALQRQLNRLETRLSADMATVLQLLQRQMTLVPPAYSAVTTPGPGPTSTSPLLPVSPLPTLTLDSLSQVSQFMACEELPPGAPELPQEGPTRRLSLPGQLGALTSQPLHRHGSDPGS

| Structure (SMILES) | hERG current change (%, negative = inhibition) at 1uM |
| --- | --- |
| COc1cc(/C=N/NC(=O)c2ccc(N(C)S(=O)(=O)c3ccccc3)cc2)cc(OC)c1OC | 10.6% |
| COC(=O)c1ccc(/C=N/NC(=O)C2CC(=O)N(c3ccc(F)cc3)C2)cc1 (centres unmarked) | 16.8% |
| Cc1ccc(S(=O)(=O)N/N=C/c2cc(Br)c(C)o2)cc1 | 8.23% |
| COc1ccccc1CNC(=O)C1(c2ccc(Cl)cc2)CC1 | 0.547% |
| COc1ccc(C(=O)C2CCCN(Cc3cccn3-c3ccccn3)C2)c(C)c1 (centres unmarked) | -84.8% |
| CCCc1cc(=O)oc2cc(C)cc(OCC(=O)Nc3ccc(CN4CCOCC4)cc3)c12 | 10.4% |
| CCOC(=O)N1CCC(NC(=O)C2CCCN(Cc3nc(-c4ccc(CC)cc4)oc3C)C2)CC1 (centres unmarked) | -39.3% |
| Cc1nc2ncnn2c(C)c1CCC(=O)N1CCc2ccccc21 | -66.3% |
| CC(=O)Nc1ncc(Cc2cccc(Cl)c2)s1 | 9.23% |
| CN1/C(=C\C=Nc2ccc3ccccc3c2)C(C)(C)c2ccccc21 | -75.1% |
| Cc1cccc2c1-c1sc(C(=O)NCCCN3CCCC(C)C3)cc1CO2 (centres unmarked) | 16.2% |
| N/C(=N\OC(=O)c1cc(-c2ccccc2)nc2ccccc12)c1ccncc1 | 8.01% |
| NNC(=O)c1ccc(-c2ccccc2F)cc1 | 14.8% |
| Cc1ccc(CN2CC(C(=O)Nc3ccc(F)c([N+](=O)[O-])c3)CC2=O)cc1 (centres unmarked) | -1.97% |
| Cc1onc(-c2c(Cl)cccc2Cl)c1C(=O)O/N=C(\C#N)c1ccccc1 | 7.14% |
| Cc1scc(-c2n[nH]c(=S)n2C(C)c2ccccc2)c1C (centres unmarked) | 8.59% |
| COc1ccc(CCC(=O)N2CCN(c3ccc([N+](=O)[O-])cc3)CC2)cc1OC | -76.1% |
| CN1CCN(CCCN(Cc2ccco2)C(=S)Nc2ccc(Cl)cc2)CC1 | -53.8% |
| CCCCON1C(=O)c2cccc3cccc(c23)C1=O | 8.5% |
| COc1cc(OC)c(NC(=S)NCc2ccc(F)cc2)cc1Cl | 8.5% |
| CC(C)c1ccc(N(CC(=O)N2CCN(Cc3ccccc3)CC2)S(C)(=O)=O)cc1 | 7.12% |
| CCNCCC(CCC(C)C)c1ccc2c(c1)OCO2 (centres unmarked) | -64.3% |

| Structure (SMILES) | hERG current change (%, negative = inhibition) at 1uM |
| --- | --- |
| COC(=O)c1ccc(CNC(=O)COc2ccccc2Br)o1 | 12.4% |
| C=CCn1c(=N)n(CC(O)COc2ccccc2OC)c2ccccc21.Cl (centres unmarked) | -43.5% |
| C=CCn1c(SCC(=O)N2CCN(c3ccccc3)CC2)nnc1-c1ccco1 | 4.57% |
| O=C(CSc1nncn1-c1ccccc1)Nc1cc(Cl)cc(Cl)c1 | 5.88% |
| COC(=O)c1ccc(CSc2nncn2C)cc1 | -4.1% |
| Cn1c2ccccc2n2c(=O)c(=O)n(CC(=O)N3CCCc4ccccc43)nc12 | -1.27% |
| CCOc1ccccc1CN1CCN(Cc2ccc3cc(F)ccc3n2)CC1CCO (centres unmarked) | -44.1% |
| CN(C)c1ccc(C(=O)c2ccccc2C(=O)O)c(O)c1 | 13.2% |
| C/C(CC(=O)NCc1ccco1)=N\NC(=O)C(c1ccccc1)c1ccccc1 | 6.69% |
| O=C(NCCNC(=O)c1ccc(Cl)cc1Cl)c1cnccn1 | 6.54% |
| COc1cccc(-c2nc3n(n2)C(c2ccc4c(c2)OCO4)C(C(N)=O)=C(C)N3)c1 (centres unmarked) | 6.43% |
| COc1ccc(CCn2c(=N)c(C(=O)NC3CCCCC3)cc3c(=O)n4ccccc4nc32)cc1 | -84.1% |
| COc1cccc(S(=O)(=O)NCC(=O)N2CCCCCC2)c1 | 25% |
| O=C(NCc1cccnc1)c1cccn2c(=O)c3sccc3nc12 | -16.3% |
| CCC(C)N1C(=O)CCC1C(=O)N1CCN(c2ccccc2F)CC1 (centres unmarked) | 17% |
| COc1ccc(CNc2nc3c(c(=O)n(Cc4ccc(Br)cc4)c(=O)n3C)n2C)cc1 | -10.5% |
| C=CCn1c(SCC(=O)N(CC)C2CCS(=O)(=O)C2)nc2ccccc2c1=O (centres unmarked) | -81.6% |
| CCOc1ccccc1N1CC(O)=C(c2nc3ccccc3s2)C1=N | 5.48% |
| Cc1cc2oc(=O)cc(CN3CCN(Cc4ccccc4)CC3)c2cc1O | -12.5% |
| COCCCNS(=O)(=O)c1ccc2c(c1)OCCO2 | 5.7% |
| COc1ccc(O)c(C(=O)c2cc(C#N)c(=O)n(Cc3ccccc3)c2)c1 | 8.35% |
| CCOc1cc(/C=N/NC(=O)CNc2ccc(C)cc2)ccc1OC(=O)c1ccccc1 | -0.419% |
